Experimental data taken from PubChem BioAssay AID1053144 (Broad Institute, 2014).
The campaign covered roughly 3,400 compounds. About 160 (4.7%) were called active.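 The calls were made as follows: active = fitted curve reaches 30% activation at a concentration no higher than the top valid tested dose, luminescence rising; inconclusive = no clear call, values can overlap the other calls; inactive = signal moving opposite to the expected increase, plus the rest.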 A selection follows. Potency and affinity values are given separately.

Experiment: TCF/LEF reporter activation in neural progenitors – cell-based, iPS-derived NPC, luciferase, Wnt3a, cherry-pick, dose response (AID 1053144);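 also: Wnt3a stimulus is conditioned medium from Wnt3a-transfected mouse L cells at 5% in well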
Settings: Wnt3a EC25, 24 h; series mostly up to 26 µM

activation, inactive:
CCOc1ccccc1-n1nnnc1SCC(=O)O, Cc1c(CC(=O)N[C@H](C(=O)O)C(C)C)c(=O)oc2cc3c(cc12)CCC(C)(C)O3, Cn1cccc1-c1nc2ccc(NC(=O)c3ccco3)cc2[nH]1, O=C(Nc1ccc2nc(-c3ccco3)[nH]c2c1)c1ccco1, O=C(Nc1ccc2c(c1)Cc1ccccc1-2)c1ccccc1F, Cc1ccc(C)c(N2CCN(C(=O)CCc3nc(-c4ccccc4C(F)(F)F)no3)CC2)c1, CCOC(=O)C1CCCN(C(=O)CCc2nnc(-c3ccc(C(C)=O)s3)o2)C1 (configuration not stated), Cc1ccc(OCc2cc(C(=O)N3CCN(c4ccccc4)CC3)no2)cc1C, CC(=O)Nc1cccc(NC(=O)c2cc3ccccc3o2)c1, CC(C)(C)C(=O)Nc1ccc(C(=O)Nc2cccnc2)cc1, COc1cc(/C=C/c2ccc3cccc(O)c3n2)cc(Cl)c1OC, COc1cccc(/C=C/c2ccc3cccc(O)c3n2)c1OC, COc1cc(/C=C/C(=O)OCC(=O)NCCc2ccccc2)cc(OC)c1OC, Oc1ccc(Cl)cc1C=NN1CCCCCC1, COc1ccc(-c2nc3ccccc3s2)cc1NC(C)=O, CCN1CCN(C(=O)c2ccc(-c3nc4ccccc4s3)s2)CC1, CN(CCO)c1c2c(nc3cc(-c4cccc(F)c4)nn13)CCCC2, O=C(c1ccccc1)c1nnc(-c2ccccc2F)o1, O=[N+]([O-])c1cccc(C2=NC(c3ccccc3)CO2)c1 (configuration not stated), O=C(c1cc(-c2cccc(O)c2)on1)N1CCCCC1, O=C(c1cc(-c2cccc(O)c2)on1)N1CCOCC1, Cc1cc(=O)oc2cc(OCC(=O)Nc3nccs3)ccc12, Cn1cccc1/C=C1\SC(=O)N(c2ccccc2)C1=O, CCn1cc(S(=O)(=O)CC(=O)Nc2ccc3c(c2)OCO3)c2ccccc21, CC(=O)Oc1ccc(-c2csc(Nc3ccccn3)n2)cc1, CC(=O)c1sc(NC(=O)c2ccc3c(c2)OCO3)nc1C, CC(C)NC(=O)N1CCCN(c2nc3ccc(Cl)cc3s2)CC1, CC(C)NC(=O)c1ccc2c3n(nc2c1)-c1ccc(Cl)cc1CO3, Cc1ccc2c(c1)COc1c3ccc(C(=O)NC(C)C)cc3nn1-2, C[C@@H](CO)NC(=O)c1ccc2c3n(nc2c1)-c1ccc(Cl)cc1CO3, O=C(NCCO)c1ccc2c3n(nc2c1)-c1ccccc1CO3, Cc1ccc2c(c1)COc1c3ccc(C(=O)NCCO)cc3nn1-2, C=CCNC(=O)c1ccc2c3n(nc2c1)-c1ccc(C)cc1CO3, O=C(c1ccco1)N1CCN(c2ccc(N3CCCCC3)nn2)CC1, c1cn2c(Nc3ccc4c(c3)OCCO4)c(-c3ccc(N4CCOCC4)cc3)nc2cn1, Cc1nn(C(=O)c2cccs2)c(N)c1-c1ccccc1, O=C(/C=C/c1ccc([N+](=O)[O-])cc1)Nc1cccnc1, COc1ccc(OC)c(NC(=O)CSc2nnc(C3CCCCC3)n2-c2ccccc2)c1, O=C(OCC(=O)N1CCOCC1)c1ccc2ccccc2c1O, O=C(COc1ccc2ccccc2c1)N1CCCC1, O=C(Nc1ccc(C(=O)c2ccccc2)cc1)c1ccccc1, O=C(Nc1ccc(-c2cn3ccsc3n2)cc1)C1CC1, O=c1c2cc(-c3ccccc3)sc2nc2n1CCC2, CCOC(=O)c1sc2nc(-c3cccnc3)ccc2c1N, CC(C)c1[nH]nc2c1C(C1C=CCCC1)C(C#N)=C(N)O2 (configuration not stated), COc1ccc2cc(CCNC(=O)c3ccco3)c(=O)[nH]c2c1, CCCNC(=O)c1oc2ccc3c(c2c1C)C(=O)CC(C)(C)O3, CCCNC(=O)c1cc(-c2ccc3c(c2)OCO3)on1, Cc1cccn2cc(-c3ccc(F)cc3)nc12, c1ccc(-c2ccc3ccccc3n2)cc1, COc1cc2ccc(-c3ccc4ccccc4n3)cc2cc1OC, Cc1occc1C(=O)NNC(=O)c1ccccc1F, CCCCNc1c(-c2ccc(-c3cccc(Cl)c3)cc2)nc2ccccn12, COc1ccc(C)cc1NC(=O)CSc1nnnn1Cc1ccccc1, COC(=O)c1cc2c(s1)-c1ccc(OC)cc1CC2, COCCNC(=O)c1cc2sc3ccccc3c2s1, CCC1CCC(NC(=O)Nc2cccc(OC)c2)CC1 (configuration not stated), Cc1cc2ncc(-c3ccccc3)nc2cc1C, Oc1ccc(-c2cnc3ccccc3n2)cc1, CCC(=O)n1nc(-c2ccc(Cl)cc2)nc1SC, CCCCC12CN3CCN(CC(C3)/C1=N\NC(=O)c1ccccc1N)C2, CN(C)c1cccc(-c2csc(N3CCC(C(N)=O)CC3)n2)c1, Cn1cccc1C(=O)OCC(=O)c1ccc(Br)s1, Cc1ccc(C(=O)COC(=O)c2cccc(O)c2)s1, CCOc1ccc(N2C(=O)CC(SCCN)C2=O)cc1 (configuration not stated), O=C(Nc1ccccc1)C1=C[C@@H](C2CC2)C[C@@H](OCc2ccc(CO)cc2)O1, O=C1c2ccccc2C(=O)C1c1ccnc2ccccc12, O=C1/C(=C/c2ccc(O)cc2)COc2ccccc21, O=C(Nc1nccs1)c1c(O)c2c([nH]c1=O)CCCC2, Cc1ccc2cc(NC(=O)c3ccccc3)ccc2n1, O=C(Nc1ccc2ccccc2c1)c1cccc(F)c1, COc1cccc(-c2nc(-c3ccccn3)no2)c1OC, CN(C(=O)c1cc2c(=O)n3ccccc3nc2n1C)C1CCCCC1, Brc1ccc(-c2nc(-c3ccccc3)no2)o1, Brc1ccc(-c2noc(-c3ccccc3)n2)o1, O=C(c1ccc(-c2cccc(Cl)c2Cl)o1)N1CCOCC1, O=C(c1ccc(-c2ccccc2Cl)o1)N1CCCCCCC1, CC(C)(C)c1ccc(OCc2ccc(C(=O)NCc3cccnc3)o2)cc1, O=c1ncn(-c2cccc(Cl)c2)c2ccccc12, O=C(Nc1nccs1)c1ccc(N2CCOCC2)c([N+](=O)[O-])c1, Cc1occc1C(=O)N/N=C/C(Br)=C\c1ccccc1, O=C(N/N=C/c1cccc(OCc2ccccc2)c1)c1cccs1, COc1ccc(CN2C(=O)C(C)S/C2=N/N=C/c2ccco2)cc1 (configuration not stated), CCCc1cc(C(=O)NC2CCCCC2)no1, O=C(Nc1nc2cc3c(cc2s1)OCCO3)c1cccs1, CC(=O)Nc1nc2cc3c(cc2s1)OCCO3, Cc1c(C(=O)Nc2ccc(Br)cc2)cnn1C, Nc1nc(N)nc(-c2cccc(Br)c2)n1, Cc1ccc(F)c(CNC(=O)C2(C)CCCN2C(=O)C(C)C)c1F (configuration not stated), O=C(Nc1cccc(-c2ccc(N3CCOCC3)nn2)c1)c1ccc([N+](=O)[O-])cc1, Cc1ccc(C(=O)Nc2cccc(-c3ccc(N4CCOCC4)nn3)c2)cc1, N/C(=N\OC(=O)c1ccc(Cl)cc1Cl)c1cccnc1, CN(C)Cc1c(C(=O)Nc2ccccc2)[nH]c2ccccc12, COc1ccc(C(=O)Nc2cccc(C)c2)cc1, CC1CCN(C(=O)CNC(=O)c2ccc(Br)o2)CC1, COc1cccc(/C=C/c2ccccn2)c1O, COc1ccccc1NC(=O)COc1ccccc1C(=O)c1cnn(-c2ccccc2)c1, O=C(c1cnn(-c2cccc(F)c2)c1)c1ccccc1O, CC(O)C(NS(=O)(=O)c1ccc(Cl)cc1)C(=O)OCCOc1ccc(F)cc1 (configuration not stated), Cc1cnc(NC(=O)c2sc(Nc3ccccc3)nc2N)o1, CC(C)NC(=O)N(C)C[C@H]1Oc2ccc(NC(=O)Nc3ccccc3)cc2C(=O)N([C@H](C)CO)C[C@@H]1C, COc1cccc(CSc2nc3ccccc3[nH]2)c1, COc1cc2sc3cc(NCc4ccc(C)o4)ccc3c(=O)c2cc1OC, CCOC(=O)C1=C(Nc2ccc(OC)cc2)OCC1=O, COc1ccc(Nc2n[nH]c(C)c2[N+](=O)[O-])cc1, CCOc1ccc(C(=O)N(CC(=O)Nc2cccc(C)c2C)CC2CCCO2)cc1OC (configuration not stated), COc1ccc(-c2nnc(-c3cccnc3)o2)cc1, COc1ccc(S(=O)(=O)N2CCOCC2)cc1NC(=O)c1ccc2c(c1)OCCO2, C#CCOC(=O)CCCC(=O)Nc1ccccc1OC, C=CCn1c(C)nc2c(sc3nc4c(cc32)COC(C)(C)C4)c1=O, COc1cc(/C=N/Nc2ccc(C(F)(F)F)cn2)ccc1O, CCOc1ccc(/C=N/NC(=O)Cn2ccnc2C)cc1, O=C1NC(c2ccccc2Cl)=N/C1=C/c1ccco1, c1ccc(-c2cn(CC3CCCCC3)nn2)cc1, O=c1oc(CCCO)cc2ccc(C#Cc3ccsc3)cc12, COc1cc(C#Cc2ccc3cc(CCO)oc(=O)c3c2)cc(OC)c1, CCOC(=O)C1(Cc2cccc(OC)c2)CCCN(C(=O)c2ccccc2C)C1 (configuration not stated), Brc1ccsc1/C=N/Nc1ccccc1, Cc1cccc(C(=O)c2c(N)sc3c2CCCC3)c1, CC(=O)Nc1ccc(NC(=O)CN(c2ccccc2Cl)S(C)(=O)=O)cc1, O=C(c1ccccc1)c1ccc(-c2ccc(O)cc2)cc1, CC(C)OC(=O)c1ccc2nc3ccccc3nc2c1
